Test results published in paper PMC4336329 (PLoS ONE, 2015).
In all, about 310,000 compounds went through this assay and about 14,000 (4.5%) showed an effect of 50% or more. The effect is printed as a negative number. The sample as a whole holds a higher share of strong results than the screen did.

molecular target: human ether-à-go-go-related gene (hERG) potassium channel (human, UniProt Q12809); assay: primary screen, population patch clamp on CHO cells stably expressing hERG; higher = less effect of the substance
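Further: peak tail current of the secondary pulse compared with the same well before compound.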

human ether-à-go-go-related gene (hERG) potassium channel, sequence (Q12809 whole entry, looked up): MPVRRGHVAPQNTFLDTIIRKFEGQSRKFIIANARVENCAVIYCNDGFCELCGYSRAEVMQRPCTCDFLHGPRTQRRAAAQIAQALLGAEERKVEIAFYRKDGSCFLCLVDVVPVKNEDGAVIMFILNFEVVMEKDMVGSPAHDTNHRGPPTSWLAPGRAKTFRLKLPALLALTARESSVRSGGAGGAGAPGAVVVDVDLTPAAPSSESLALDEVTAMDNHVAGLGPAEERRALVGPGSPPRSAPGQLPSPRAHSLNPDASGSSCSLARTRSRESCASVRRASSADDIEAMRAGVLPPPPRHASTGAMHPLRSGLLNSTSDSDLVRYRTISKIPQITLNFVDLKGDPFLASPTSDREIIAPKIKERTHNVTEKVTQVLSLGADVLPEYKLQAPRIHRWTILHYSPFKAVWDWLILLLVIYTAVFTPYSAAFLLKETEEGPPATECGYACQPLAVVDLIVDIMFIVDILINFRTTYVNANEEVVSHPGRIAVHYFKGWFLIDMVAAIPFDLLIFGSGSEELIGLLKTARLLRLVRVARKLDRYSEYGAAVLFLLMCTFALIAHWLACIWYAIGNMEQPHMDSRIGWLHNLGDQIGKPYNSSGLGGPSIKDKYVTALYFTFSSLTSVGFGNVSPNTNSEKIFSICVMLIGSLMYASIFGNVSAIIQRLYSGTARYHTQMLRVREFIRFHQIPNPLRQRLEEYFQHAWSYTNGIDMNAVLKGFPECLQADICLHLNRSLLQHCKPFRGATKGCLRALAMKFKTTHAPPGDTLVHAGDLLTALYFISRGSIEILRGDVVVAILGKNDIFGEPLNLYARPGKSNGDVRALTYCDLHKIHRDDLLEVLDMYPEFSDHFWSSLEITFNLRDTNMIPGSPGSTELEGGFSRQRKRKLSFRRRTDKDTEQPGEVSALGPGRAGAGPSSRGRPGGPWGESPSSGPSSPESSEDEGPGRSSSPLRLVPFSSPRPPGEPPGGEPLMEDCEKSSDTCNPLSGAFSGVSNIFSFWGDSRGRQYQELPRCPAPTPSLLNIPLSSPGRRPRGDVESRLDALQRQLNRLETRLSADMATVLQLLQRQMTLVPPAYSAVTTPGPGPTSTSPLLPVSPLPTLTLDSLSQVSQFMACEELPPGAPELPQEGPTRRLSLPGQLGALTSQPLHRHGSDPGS

SMILES	hERG current change (%, negative = inhibition) at 10uM [%]
Cc1ccnn1CCC(=O)N1CCCC(N2CCN(c3cccc(Cl)c3)CC2)C1 (stereo not shown)	-30.3
COc1ccc([C@H]2CC(=O)C=C(c3ccccc3)C2)cc1OC	-3.04
O=C(NC1CCCc2ccccc21)C1CCN(c2c3c(nc4ncnn24)CCC3)CC1 (stereo not shown)	-31.3
Cc1ccc(C(=O)N2CCCC(CCC(=O)N3CCN(c4ccccn4)CC3)C2)cc1 (stereo not shown)	-9.9
Cn1cc(CN2CCN(c3ccccc3)CC2)c2ccccc21	-54
CCCN1CCN(C(=O)CCS(=O)(=O)c2cc3c(cc2Cl)NC(=O)CO3)CC1	-48
O=c1c(Cc2ccccc2)c(O)ccn1C1CCCCCCC1	10.1
Cc1cccc(CN2CCN(CC(=O)NCCCN3CCN(c4ccc(F)cc4)CC3)C2=O)c1	-69.8
NC12CC3CC(C1)CC(CC(=O)O)(C3)C2	10.8
C=CCN1C(=O)c2ccccc2C1(O)Cc1ccccc1 (stereo not shown)	16.5
COC(=O)C1N2C(=O)[C@@H](NC(=O)COc3ccccc3)[C@H]2SC1(C)C (stereo partly shown)	-4.31
Cc1cccc(C)c1NC(=O)C(c1ccccc1)N1CCN(C(=O)c2ccco2)CC1 (stereo not shown)	-22.8
COc1cc(/C=C2\C(=O)N(CCC#N)N=C2C)ccc1OCC(=O)Nc1ccccc1	-7.3
C=CCNC(=O)COC(=O)CCC(=O)c1cccs1	1.42
COc1ccc(CN(CCCN2CCOCC2)C(=O)Nc2ccccc2)cc1OC	-10.9
O=C(NNS(=O)(=O)c1ccc([N+](=O)[O-])cc1)c1ccc([N+](=O)[O-])cc1	28.6
Cc1ccccc1C(=O)N1CCC(C(=O)N(C)CCOc2ccccc2)CC1	9.06
O=C1C=C(c2ccc(-c3ccccc3)cc2)C[C@@H](c2ccc3c(c2)OCO3)C1	7.88
COc1cc(-c2noc(C)c2/C=C/c2cccc([N+](=O)[O-])c2)cc(OC)c1OC	-2.59
O=C(C1CCN(c2nnc(-n3cccc3)s2)CC1)N1CCN(Cc2ccc3c(c2)OCO3)CC1	-68.2
Cc1[nH]c(-c2ccc(F)cc2)cc1C(=O)N1CCN(c2ccc(Cl)cc2)CC1	-13.4
CCN(CC)CCCN=Cc1c(O)n(-c2c(C)cccc2C)c(=O)c2ccccc12	-34.2

SMILES	hERG current change (%, negative = inhibition) at 10uM [%]
O=C1CC(c2ccco2)CC(O)=C1C=NCCN1CCN(C(=S)Nc2ccccc2)CC1 (stereo not shown)	-54.1
Cl.Clc1ccccc1CNC1CN2CCC1CC2 (stereo not shown)	-3.27
CC1CCN(S(=O)(=O)c2cc(F)ccc2CN2C(=O)c3cccnc3C2=O)CC1	-60.4
COc1ccc2nc(/N=C/c3c(O)n(-c4cccc(Cl)c4)c(=O)[nH]c3=O)sc2c1	2.53
CCN(CC)Cc1c(C(=O)N2CCc3ccccc3C2)nc2ccc(Cl)cn12	-13.1
C=CCn1cc(C=C2C(=O)N(C)C(=O)N(C)C2=O)c2ccccc21	23.9
CN1CCCC(CC2Oc3ccccc3Sc3ccccc32)C1.O=C(O)C(=O)O (stereo not shown)	-67
Cc1nn(C2CCS(=O)(=O)C2)c(Cl)c1/C=C/C(=O)OCC(=O)N(C)C (stereo not shown)	11.3
COc1ccc2c(CC(=O)NCCN3C(=O)S/C(=C\c4cccnc4)C3=O)coc2c1	-9.62
CCOc1ccc(-c2cc(C(=O)NCCCn3ccnc3)c3cc(Br)ccc3n2)cc1	7.06
Cc1nnc(SC(C)C(=O)Nc2ncc(Cl)cc2Cl)n1Cc1ccccc1 (stereo not shown)	-67.8
O=C(c1ccc([N+](=O)[O-])o1)N1CCN(c2nc3ccc(F)cc3s2)CC1	-23.7
O=C1CC2(CCN(C(=O)C3CC(=O)N(c4ccccc4)C3)CC2)Oc2ccccc21 (stereo not shown)	-77.4
Clc1ccc(OCCCCCN2CCCC2)c(Br)c1	-62.3
O=S(=O)(c1ccc(NC(=S)N2CCN(c3ccc(O)cc3)CC2)cc1)N1CCOCC1	2.83
CCc1nn(CCCC(=O)Nc2ccc(C)c(C)c2)c(=O)c2cc3occc3n12	4.15
O=C(CCN1CCCCO1)N1CCCC(N2CCN(c3ccc(F)cc3)CC2)C1 (stereo not shown)	-11.2
COc1ccc(C2=NOC(Cn3nc(C(=O)NCc4ccc5c(c4)OCO5)cc3-c3ccccc3)C2)cc1 (stereo not shown)	-17.4
O=C(Nc1nnc(CCN2CCCCC2)s1)c1cccc(Cl)c1	-10.8
COC(=O)CN=C1OC(=O)N2C(=O)C3=C4[C@@H](C[C@H]5C(=O)N(c6ccccc6)C(=O)[C@H]5[C@H]4[C@@]12Cc1ccccc1)[C@H]1C(=O)N(c2ccccc2)C(=O)[C@H]1[C@H]3C	4.25
COc1ccccc1C(=O)Nc1ccnn1C1CCN(Cc2cnn(C)c2)CC1	-55.6
